Inconclusive results are not listed. Active and inactive are the calls of the source. Unless noted, the call rests on the fitted dose curve; in most records, active means well fitted curve in the direction sought with a large enough effect in the repeat runs; inconclusive means weak or mixed curves; inactive means no such curve, though single readings can be large; an effect the other way counts as inactive or inconclusive.
Key:
[1] = target: Aryl hydrocarbon receptor (Homo sapiens) (UniProt P35869); test: qHTS assay to identify small molecule that activate the aryl hydrocarbon receptor (AhR) signaling pathway (AID 743085);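 further: HG2L7.5c1 human HepG2 liver cells with stably integrated DRE-driven firefly reporter; series mostly up to about 70 µM; nearly all actives have a fitted effect of over 15% in size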
Outline: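 Cell line HG2L7.5c1 (human hepatoma, 20× DRE-luc). Plated, 5 h 37C, compound/DMSO added, 24 h 37C. CellTiter-Fluor 30 min 37C → fluorescence; then ONE-Glo 30 min RT → luminescence.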

[2] = qHTS assay to identify small molecule that activate the aryl hydrocarbon receptor (AhR) signaling pathway - cell viability counter screen (AID 743086);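 further: HepG2 liver cells carrying the AhR DRE luciferase reporter; series mostly up to about 70 µM; nearly all actives have a fitted effect of over 45% in size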
Outline: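 Cytotoxicity counter screen: CellTiter-Fluor signal (30 min, 37 C) in 4000 HepG2 cells/well carrying the DRE-luciferase reporter, following 24 h compound exposure at 37 C.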

[3] = target: Peroxisome proliferator-activated receptor gamma (Homo sapiens) (UniProt P37231); test: qHTS assay to identify small molecule agonists of the peroxisome proliferator-activated receptor gamma (PPARg) signaling pathway (AID 743094; active means well fitted activation curve with a large enough effect in the signal ratio in the repeat runs, not every such curve was filed as active; the % refers to the signal ratio)
Outline: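 GeneBLAzer PPARg UAS-bla HEK293H cells were plated, rested 5 h, then exposed to compounds for 17 h at 37C. Beta-lactamase activity was read by LiveBLAzer B/G FRET substrate fluorescence after 1 h at room temperature.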

[4] = target: Peroxisome proliferator-activated receptor gamma (Homo sapiens) (UniProt P37231); test: qHTS assay to identify small molecule antagonists of the peroxisome proliferator-activated receptor gamma (PPARg) signaling pathway (AID 743191; calls by dose curve; further: series mostly up to about 63 µM; nearly all actives have a fitted effect of over 30% in size)
Outline: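 Beta-lactamase reporter under UAS control in HEK293H PPARg-bla cells; compound treatment 17 h at 37C. Read-out: fluorescence intensity after 1 h room-temperature incubation with LiveBLAzer B/G FRET substrate.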

[5] = qHTS assay to identify small molecule antagonists of the peroxisome proliferator-activated receptor gamma (PPARg) signaling pathway - cell viability counter screen (AID 743194); settings: Potency: co-treated with 50 nM rosiglitazone unless noted; further: nearly all actives have a fitted effect of over 55% in size
Outline: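 Viability was measured as CellTiter-Glo luminescence in GeneBLAzer PPARg UAS-bla HEK293H cells. These cells had been exposed 17 h at 37 C to compounds together with rosiglitazone at 50 nM final, with the beta-lactamase readout taken in the same wells.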

[6] = qHTS assay for small molecule agonists of the antioxidant response element (ARE) signaling pathway - cell viability counter screen (AID 743203; calls by dose curve; further: nearly all actives have a fitted effect of over 55% in size)
Outline: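 ARE-bla HepG2 cells were plated, rested 5 h at 37C/5% CO2, then exposed to compounds in DMSO for 16 h. Viability was read as CellTiter-Glo luminescence after 30 min at room temperature, in the same wells as the ARE screen.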

[7] = qHTS assay for small molecule activators of the heat shock response signaling pathway - cell viability counter screen (AID 743209); further: nearly all actives have a fitted effect of over 50% in size
Outline: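 HSE-bla HeLa cells plated overnight, then exposed to Tox21 compounds (23 nL in DMSO) for 5 h at 37 C. After the bla reporter read, CellTiter-Glo was added in the same wells and luminescence read after 30 min at room temperature.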

[8] = qHTS assay to identify aromatase inhibitors - cell viability counter screen (AID 743084);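 further: cells stimulated with testosterone during compound exposure; nearly all actives have a fitted effect of over 55% in size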
[9] = qHTS assay for small molecule agonists of the antioxidant response element (ARE) signaling pathway (AID 743202; active means well fitted activation curve with a large enough effect in the signal ratio in the repeat runs, not every such curve was filed as active; the % refers to the signal ratio; further: potency means the concentration at half of the fitted maximal effect)
Outline: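 An ARE-responsive beta-lactamase gene stably integrated in HepG2 cells serves as reporter. After 5 h plating and 16 h compound incubation at 37 C, fluorescence of the B/G FRET substrate was measured.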

[10] = qHTS assay for small molecule activators of the heat shock response signaling pathway (AID 743210; active means well fitted activation curve with a large enough effect in the signal ratio in the repeat runs, with a control signal flat, not every such curve was filed as active; the % refers to the signal ratio;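 further: HeLa cells with beta-lactamase reporter driven by heat shock elements; series mostly up to about 63 µM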)
Outline: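 In HSE-bla HeLa cells, 5 h compound incubation (37 C) precedes addition of LiveBLAzer B/G substrate; after 2.5 h at room temperature, fluorescence intensity indicates reporter induction.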

Measured: Potency

Chain of Peroxisome proliferator-activated receptor gamma (Homo sapiens) (P37231 whole entry, looked up): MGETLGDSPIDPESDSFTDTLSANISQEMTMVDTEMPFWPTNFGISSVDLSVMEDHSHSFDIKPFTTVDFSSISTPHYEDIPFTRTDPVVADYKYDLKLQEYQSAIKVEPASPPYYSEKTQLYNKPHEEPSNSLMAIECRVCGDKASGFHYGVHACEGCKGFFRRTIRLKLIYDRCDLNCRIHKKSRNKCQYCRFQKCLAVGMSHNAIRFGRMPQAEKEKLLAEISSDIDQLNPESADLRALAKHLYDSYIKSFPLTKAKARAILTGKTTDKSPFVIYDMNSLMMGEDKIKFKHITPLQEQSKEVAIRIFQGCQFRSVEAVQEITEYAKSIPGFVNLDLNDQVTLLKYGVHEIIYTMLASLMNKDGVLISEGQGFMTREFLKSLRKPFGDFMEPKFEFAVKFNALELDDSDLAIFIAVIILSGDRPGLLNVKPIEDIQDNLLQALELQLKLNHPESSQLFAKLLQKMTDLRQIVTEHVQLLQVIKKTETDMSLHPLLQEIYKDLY
Chain of Aryl hydrocarbon receptor (Homo sapiens) (P35869 whole entry, looked up): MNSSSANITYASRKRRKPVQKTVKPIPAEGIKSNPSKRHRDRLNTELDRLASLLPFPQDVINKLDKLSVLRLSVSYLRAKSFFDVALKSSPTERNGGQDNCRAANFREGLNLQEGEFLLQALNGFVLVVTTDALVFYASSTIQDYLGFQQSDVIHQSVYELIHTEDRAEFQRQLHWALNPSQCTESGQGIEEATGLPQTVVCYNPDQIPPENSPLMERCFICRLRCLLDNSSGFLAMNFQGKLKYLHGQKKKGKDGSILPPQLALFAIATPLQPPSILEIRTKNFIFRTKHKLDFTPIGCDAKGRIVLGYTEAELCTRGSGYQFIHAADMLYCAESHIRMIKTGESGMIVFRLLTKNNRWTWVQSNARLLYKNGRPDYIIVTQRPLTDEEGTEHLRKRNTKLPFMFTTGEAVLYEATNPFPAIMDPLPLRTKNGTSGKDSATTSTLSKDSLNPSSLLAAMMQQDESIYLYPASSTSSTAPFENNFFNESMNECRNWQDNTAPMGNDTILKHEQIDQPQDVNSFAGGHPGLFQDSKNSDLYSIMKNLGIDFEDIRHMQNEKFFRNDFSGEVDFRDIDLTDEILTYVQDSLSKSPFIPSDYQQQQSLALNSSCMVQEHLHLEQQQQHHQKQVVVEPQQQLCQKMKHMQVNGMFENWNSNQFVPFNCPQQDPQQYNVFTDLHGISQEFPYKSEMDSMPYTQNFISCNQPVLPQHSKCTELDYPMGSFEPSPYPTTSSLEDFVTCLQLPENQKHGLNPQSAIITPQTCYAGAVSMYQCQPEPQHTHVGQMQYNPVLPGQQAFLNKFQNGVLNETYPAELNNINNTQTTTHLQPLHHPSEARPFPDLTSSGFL

CCC(C)c1cccc(C(C)CC)c1O (centres undefined)
not listed: [8] | [9] | [10]
inactive: all other assays above

Cc1ccccc1OP(=O)(Oc1ccccc1C)Oc1ccccc1C
inactive: [8] | [3] | [4] | [7]

O=S(=O)(NS(=O)(=O)C(F)(F)F)C(F)(F)F
inactive: [8] | [5] | [6] | [7]

CCN(CC)Cc1nccn1-c1ccc([N+](=O)[O-])cc1C(=O)c1ccccc1Cl
active: [9] 21.1 µM
not listed: [1] | [3] | [4]
inactive: all other assays above

CSC(=O)c1c(C(F)F)nc(C(F)(F)F)c(C(=O)SC)c1CC(C)C
inactive: [8] | [5] | [9] | [7] | [10]

[Cl-].[Cl-].[Sn+2]
inactive: [8] | [1] | [6] | [7] | [10]

COCCC#N
not listed: [1] | [4]
inactive: all other assays above

CC(C)=CCN1CC[C@@]2(C)c3cc(O)ccc3C[C@@H]1[C@@H]2C
not listed: [1]
inactive: all other assays above

O=C(NC(=O)c1ccccc1Cl)Nc1ccc(OC(F)(F)F)cc1
not listed: [1] | [9]
inactive: all other assays above

O=C(NC(=O)c1c(F)cccc1F)Nc1ccc(Oc2ccc(C(F)(F)F)cc2Cl)cc1F
inactive: [8] | [1] | [5] | [6] | [7]

O=C1C[C@@H]2OCC=C3CN4CC[C@]56c7ccccc7N1[C@H]5[C@H]2[C@H]3C[C@H]46
not listed: [1] | [3] | [4]
inactive: all other assays above

C=CC(=C)C
not listed: [1] | [10]
inactive: all other assays above

Oc1ccc([C@H]2CNCc3c2ccc(O)c3O)cc1O
not listed: [1] | [4] | [9]
inactive: all other assays above

O=[N+]([O-])c1cccc2cccc([N+](=O)[O-])c12
active: [9] 9.73 µM
inactive: [8] | [2] | [5] | [6] | [7]

COc1ccc(Cc2nccc3cc(OC)c(OC)cc23)cc1OC
not listed: [1] | [2] | [9]
inactive: all other assays above

CCCC[N+]1(C)CCCC1 (tested in a mixture with another compound)
inactive: [8] | [5] | [6] | [7] | [10]

O=c1c2ccccc2c(=O)c2c1cc(Cl)c1[nH]c3c([nH]c12)c(Cl)cc1c(=O)c2ccccc2c(=O)c13
not listed: [1]
inactive: all other assays above

[O-][Cl+3]([O-])([O-])O
not listed: [1]
inactive: all other assays above

C1=CCC=C1
inactive: [8] | [2] | [9] | [6] | [7]

[C-]1=CC=CC1.[Cl][Zr+2][Cl].c1cc[cH-]c1
inactive: [8] | [2] | [5] | [9] | [6] | [7]

CCN(CC)C(=O)N[C@@H]1C=C2c3cccc4[nH]cc(c34)C[C@@H]2N(C)C1
not listed: [1]
inactive: all other assays above

O=C(O)CCCCCCNC1c2ccccc2CCc2ccccc21
inactive: [8] | [9] | [6] | [7] | [10]

N#Cc1c[nH]cc1-c1cccc2c1OC(F)(F)O2
not listed: [1] | [4]
inactive: all other assays above

CCCCCCCc1ccc(O)cc1
inactive: [1] | [3] | [5] | [7] | [10]

Nc1nc(N)c(N)c(N)n1
not listed: [1] | [5] | [8]
inactive: all other assays above

CC(=O)[O-].CC(=O)[O-].CC(=O)[O-].[Cr+3]
inactive: [1] | [2] | [6] | [7]
